Values joined by “and” are separate entries in the source; they are usually repeats but may differ in a detail not shown here. Equal values may be shown once. Results filed as inconclusive are left out. Active and inactive are the calls of the source. Unless noted, the call rests on the fitted dose curve; in most records, active means well fitted curve in the direction sought with a large enough effect; inconclusive means small, poorly fitted or top-dose-only effect, or another doubt; inactive means no such curve, though single readings can be large; an effect the other way counts as inactive or inconclusive.
Tests used:
[1] = qHTS assay for small molecule activators of the p53 signaling pathway (AID 651743; active means well fitted activation curve with a large enough effect in the signal ratio, not every such curve was filed as active; the % refers to the signal ratio; further: % of control where 0% means no effect); settings: HCT-116 p53RE-bla, beta-lactamase FRET ratio, 16 h; activation: active compounds read high
Outline: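 HCT-116 p53RE-bla, 4,000 cells/well; 5 h settle; cpd/DMSO 16 h, 37 C; LiveBLAzer B/G 2 h RT; fluorescence intensity.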

[2] = qHTS assay for small molecule activators of the nuclear factor-kappa B (NF-kB) signaling pathway (AID 651749; active means well fitted activation curve with a large enough effect in the signal ratio; the % refers to the signal ratio; further: % of control where 0% means no effect); settings: NF-kB-bla ME-180 cells, beta-lactamase FRET ratio, 16 h; active compounds read high
Outline: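 Incubation lasted 16 hr at 37C in 5% CO2 after 23 nL compound addition to ME-180 NF-kB-bla cells. Activation appears as beta-lactamase-mediated FRET loss.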

[3] = qHTS assay for small molecule disruptors of the mitochondrial membrane potential - 1 hr assay (AID 651754; calls by dose curve; further: on the % scale 0 is the no-effect control and ±100 the full control effect; nearly all actives have a fitted effect of over 35% in size); settings: series mostly up to 92.2 µM
Outline: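 Steps: seed HepG2 cells and let attach overnight; pin-transfer compound or vehicle; incubate 1 hr at 37C; add Mito-MPS dye for 30 min; read two-channel fluorescence for monomer and aggregate forms.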

[4] = qHTS assay for small molecule disruptors of the mitochondrial membrane potential - 5 hr assay (AID 651755; calls by dose curve; further: on the % scale 0 is the no-effect control and ±100 the full control effect; nearly all actives have a fitted effect of over 40% in size); settings: JC-1-type ratio dye; series mostly up to 92.2 µM
Outline: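 HepG2 cells (2,000/well), attached overnight, exposed to compound 5 hr at 37C, then Mito-MPS dye 30 min. Fluorescence read for monomers (490/535 nm) and aggregates (540/590 nm).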

[5] = target: Tumor necrosis factor (Homo sapiens) (UniProt P01375); assay: qHTS assay to identify small molecules that stimulate Tumor Necrosis Factor-alpha (TNF-alpha) secretion (AID 651757; active means well fitted curve in the direction sought with a large enough effect in the signal ratio; the % refers to the signal ratio; further: 0% is about no effect); settings: Human cells, HTRF 665/615 ratio; series mostly up to 92.2 µM
Chain of Tumor necrosis factor (Homo sapiens) (P01375 whole entry, looked up): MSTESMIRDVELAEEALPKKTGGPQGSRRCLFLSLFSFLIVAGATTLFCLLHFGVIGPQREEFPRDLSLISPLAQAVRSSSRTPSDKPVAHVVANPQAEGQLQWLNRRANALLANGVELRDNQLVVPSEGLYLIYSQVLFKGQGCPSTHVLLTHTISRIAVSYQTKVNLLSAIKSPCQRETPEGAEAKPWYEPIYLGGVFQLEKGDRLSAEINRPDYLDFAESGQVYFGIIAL
Outline: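 Secreted TNF-alpha from compound-treated THP-1 cells (17 hrs, 37 C) was quantified with a homogeneous time-resolved fluorescence antibody assay.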

[6] = qHTS assay to identify small molecules that stimulate interleukin-8 (IL-8) secretion (AID 651758; active means well fitted activation curve with a large enough effect in the signal ratio; the % refers to the signal ratio; further: 0% is about no effect); settings: HTRF ratio (665/615); series mostly up to 92.2 µM
Outline: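 THP-1 cells (2000/well) exposed to compound 16 h at 37 C; secreted IL-8 then detected by HTRF with cryptate- and XL665-labelled anti-IL-8 antibody pair after 1-3 h at room temperature.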

[7] = qHTS assay for environmental chemicals that activate the Aryl hydrocarbon Receptor (AhR) signaling pathway (AID 651777); settings: 1A2-DRE human hepatoma cells, luciferase, 24 h; activation: active compounds read high; further: % of control where 0% means no effect; nearly all actives have a fitted effect of over 15% in size
Outline: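 Luminescence (One-Glo, 30 min, room temperature) reports AhR-driven luciferase in stably transfected human hepatoma cells bearing DRE and CYP1A2 promoter. Cells (1,200/well) were treated with compound for 24 hr at 37 C in qHTS format.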

[8] = target: Peroxisome proliferator-activated receptor alpha (Homo sapiens) (UniProt Q07869); assay: qHTS assay for small molecule agonists of the peroxisome proliferator-activated receptor alpha (PPARalpha) signaling pathway (AID 651778); settings: PathHunter PPARalpha complementation, chemiluminescence, 6 h; active compounds read high; further: % of control where 0% means no effect
Chain of Peroxisome proliferator-activated receptor alpha (Homo sapiens) (Q07869 whole entry, looked up, the tested form may be a part): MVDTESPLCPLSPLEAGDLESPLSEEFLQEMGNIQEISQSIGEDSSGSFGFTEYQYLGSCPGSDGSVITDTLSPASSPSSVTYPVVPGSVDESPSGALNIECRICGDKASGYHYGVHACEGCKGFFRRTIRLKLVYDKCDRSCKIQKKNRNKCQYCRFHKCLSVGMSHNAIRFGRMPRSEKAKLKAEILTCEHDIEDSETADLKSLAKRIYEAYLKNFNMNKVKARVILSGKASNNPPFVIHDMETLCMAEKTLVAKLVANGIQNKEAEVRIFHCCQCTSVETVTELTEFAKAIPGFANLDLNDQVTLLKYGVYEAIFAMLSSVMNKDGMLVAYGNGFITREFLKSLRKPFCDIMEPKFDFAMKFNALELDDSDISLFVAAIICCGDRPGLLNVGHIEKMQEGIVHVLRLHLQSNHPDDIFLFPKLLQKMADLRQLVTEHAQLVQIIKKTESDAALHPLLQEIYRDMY
Outline: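 Enzyme-fragment complementation assay in which ligand-bound PPARalpha translocates and forms an active enzyme that generates chemiluminescence. Cells were plated overnight, exposed to compound for 6 hr at 37 C, and then given detection reagent for 60 min at room temperature.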

[9] = target: Nuclear receptor ROR-gamma (Homo sapiens) (UniProt P51449); assay: qHTS assay for small molecule antagonists of the retinoid-related orphan receptor gamma (ROR-gamma) signaling pathway (AID 651802); settings: ROR-gamma antagonist cell reporter assay; series mostly up to 92.2 µM;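 further: CHO cells with doxycycline-induced ROR-gamma expression; on the % scale 0 is the no-effect control and ±100 the full control effect; nearly all actives have a fitted effect of over 60% in size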
Chain of Nuclear receptor ROR-gamma (Homo sapiens) (P51449 whole entry, looked up): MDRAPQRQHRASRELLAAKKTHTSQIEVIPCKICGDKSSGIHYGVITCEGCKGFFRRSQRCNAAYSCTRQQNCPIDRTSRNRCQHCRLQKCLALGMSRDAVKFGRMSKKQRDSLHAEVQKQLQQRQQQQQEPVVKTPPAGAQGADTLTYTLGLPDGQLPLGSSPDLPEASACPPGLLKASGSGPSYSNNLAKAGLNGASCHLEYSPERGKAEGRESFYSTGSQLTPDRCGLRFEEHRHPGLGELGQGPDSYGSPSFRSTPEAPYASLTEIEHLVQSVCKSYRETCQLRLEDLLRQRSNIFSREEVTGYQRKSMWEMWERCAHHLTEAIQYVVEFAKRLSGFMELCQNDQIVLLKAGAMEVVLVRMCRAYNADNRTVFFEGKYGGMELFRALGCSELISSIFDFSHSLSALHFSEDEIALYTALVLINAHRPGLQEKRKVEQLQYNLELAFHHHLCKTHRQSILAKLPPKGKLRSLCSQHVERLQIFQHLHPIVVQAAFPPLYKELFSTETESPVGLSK
Outline: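 Antagonism is scored as a fall in luminescence from a RORE-luciferase reporter in CHO cells expressing ROR under a TET-inducible promoter, measured 16hr after doxycycline induction in the presence of compound.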

[10] = qHTS assay for small molecule agonists of the antioxidant response element (ARE) signaling pathway measured by Nrf2-dependant transcriptional activity (AID 720636; active means well fitted curve in the direction sought with a large enough effect in the repeat runs; an effect the other way counts as inactive or inconclusive; further: % of control where 0% means no effect); settings: ARE-luc HepG2, Nrf2 luciferase reporter, 16 h; series mostly up to 92.4 µM
Outline: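 Nrf2-dependent transcription read as ONE-Glo luciferase signal from ARE-luc HepG2 reporter cells after 16 hr compound treatment at 37 C, 5% CO2, in assay medium with 1% dialyzed FBS.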

[11] = qHTS assay for small molecule antagonists of the retinoid-related orphan receptor gamma (ROR-gamma) signaling pathway - cell viability counter screen (AID 720652; active means well fitted curve in the direction sought with a large enough effect in the repeat runs; an effect the other way counts as inactive or inconclusive;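 further: CHO reporter cells with doxycycline-induced ROR-gamma expression; compound exposure lasted 16 hr before ATP read; on the % scale 0 is the no-effect control and ±100 the full control effect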); settings: RORgamma reporter cell line viability counter screen; series mostly up to 92.2 µM
Outline: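 Cytotoxicity is quantified via intracellular ATP (CellTiter-Glo luminescence) in doxycycline-induced CHO ROR response element-luciferase reporter cells treated with compound for 16 hr at 37 C, 5% CO2.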

[12] = qHTS assay for small molecule agonists of the antioxidant response element (ARE) signaling pathway measured by Nrf2-dependant transcriptional activity - cell viability counter screen (AID 720653; active means well fitted curve in the direction sought with a large enough effect in the repeat runs; an effect the other way counts as inactive or inconclusive; further: on the % scale 0 is the no-effect control and ±100 the full control effect); settings: ARE-bla HepG2 viability, CellTiter-Glo ATP luminescence, 16 h; active compounds read low
Outline: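 ARE-bla HepG2 cells treated with compounds for 16 h at 37C; this counter screen measures viability as intracellular ATP by CellTiter-Glo luminescence after 30 min at room temperature.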

[13] = qHTS Assay for Identifying Gametocytocidal Compounds (AID 743244);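 further: on the % scale 0 is the no-effect control and ±100 the full control effect; actives lower the fluorescent signal which means gametocytes are killed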; settings: P. falciparum 3D7 stage III-V gametocytes, alamarBlue, 72 h; max response: active compounds read low
Outline: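 Viability read-out was resazurin reduction (alamarBlue, 24 h) measured at Ex 525/Em 598 nm. Beforehand, late-stage (III-V) 3D7 P. falciparum gametocytes at 20,000 cells/well were incubated with compound 72 h at 37C under 5% CO2.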

Cc1ncc[nH]1
inactive: activation [1] -3.81% | activation [2] 0.166% | Potency [3] | Potency [4] | Potency [5] | Potency [6] | activation [7] 0.165% | max response [8] -1.93% | Potency [9] | Potency [10] | outcome [11] | max response [12] 2.15% | max response [13] 20%

C=CC(C)(O)CC/C=C(\C)CCC=C(C)C (stereo unspecified)
inactive: activation [1] -1.4% | activation [2] 0.695% | activation [7] 0.207% | max response [8] -0.214% | Potency [10] | max response [12] 1.82% | max response [13] -0.0803%

Nc1nccs1
inactive: activation [1] 2.07% | activation [2] 0.221% | Potency [5] | activation [7] 1.04% | max response [8] -4.35% | Potency [9] | Potency [10] | max response [12] -16.1% | max response [13] 1.76%

ClC(Cl)Cl
inactive: activation [1] 0.456% | activation [2] -1.06% | Potency [3] | Potency [4] | Potency [5] | activation [7] -0.58% | max response [8] 0.366% | Potency [10] | outcome [11] | max response [12] -10.5% | max response [13] 9.6%

OB(O)O
inactive: activation [1] -0.565% and -2.3% | Potency [3] | Potency [4] | Potency [5] | Potency [6] | activation [7] 0.198% and -2.21% | max response [8] -2.01% and 0.448% | Potency [9] | Potency [10] | outcome [11] | max response [12] -7.44% and 3.96% | max response [13] 7.6%

[O-][N+](=Nc1ccccc1)c1ccccc1
inactive: activation [1] 1.25% | activation [2] 0.0708% | Potency [3] | Potency [4] | Potency [5] | max response [8] 10.8% | outcome [11] | max response [12] -2.2% | max response [13] 18.6%

Source: PubChem BioAssay (NCATS)
